This is an account of results in PubChem BioAssay (NCI).

The nature of assay [1]: NCI Yeast Anticancer Drug Screen. Data for the rad50 strain (AID 155).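 Further: 0% = growth of vehicle-only cultures of the same strain.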 The note with it: S. cerevisiae rad50 strain growth inhibition; at 50.0 µM; active compounds read high. In outline:
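Yeast carrying a defined DNA repair defect were exposed to test compounds, and growth was compared with vehicle-treated controls to give percent inhibition.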

Assay [2] is described as follows: NCI Yeast Anticancer Drug Screen. Data for the mec2-1 strain (AID 157). The note with it: S. cerevisiae mec2-1 strain, at 50.0 µM, active compounds read high. In outline: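 Mutant yeast (mec2-1) grown with compound; growth inhibition relative to vehicle control reported.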
Assay [3] can be described thus: NCI Yeast Anticancer Drug Screen. Data for the sgs1 mgt1 strain (AID 161).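 Further: 0% = growth of cultures given vehicle only.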 The following applies: S. cerevisiae sgs1 mgt1 strain, at 50.0 µM, active compounds read high. A digest of the protocol: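 Compounds are added to genetically altered yeast, and growth is compared with cultures given vehicle alone to give percent inhibition.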
Assay [4] in a line: NCI Yeast Anticancer Drug Screen. Data for the cln2 rad14 strain (AID 165).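 Further: 0% = growth equal to vehicle treated cultures.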 The note with it: S. cerevisiae cln2 rad14 strain, at 50.0 µM, active compounds read high. A digest of the protocol: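 Readout is yeast growth inhibition versus vehicle-treated controls, using a strain with cln2 and rad14 alterations exposed to compound.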
Assay [5] in a line: NCI Yeast Anticancer Drug Screen. Data for the bub3 strain (AID 167). The note with it: S. cerevisiae bub3 mutant strain, at 50.0 µM, active compounds read high. A digest of the protocol: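 Compounds were applied to a genetically altered yeast strain carrying a cell-cycle control defect. Growth inhibition was scored against vehicle-treated controls.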
Assay [6] is described as follows: NCI Yeast Anticancer Drug Screen. Data for the mlh1 rad18 strain (AID 175). The note with it: S. cerevisiae mlh1 rad18 strain growth inhibition; at 50.0 µM; active compounds read high. In outline: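 Genetically defined yeast (DNA repair-deficient) exposed to compounds; growth inhibition determined relative to vehicle.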

The structures appear in SMILES notation. This is part of a sample that, as a whole, favours compounds with a hit. Of some 79,000 tested, about 15% had one in any assay. Values without a mark were called inactive. Activity calls are given as the source filed them. No stated cut-off is given here; in the data, active means growth inhibition above about 70%; inactive means the rest.

As to `CCCCn1cnc2c(SSc3ncnc4c3ncn4CCCC)ncnc21`, the growth inhibition is -11.6% in assay [1]; -11.3% in assay [2]; 5.1% in assay [3]; 12% in assay [4]; 22.4% in assay [5]; 75.7% (active) in assay [6].

As to `CC(=O)Nc1cc(F)c(N=Nc2ccc([N+](=O)[O-])cc2)c(F)c1`, the growth inhibition is -9.5% in assay [1]; -3.45% in assay [2]; 22.1% in assay [3]; -38.2% in assay [4]; -28.1% in assay [5]; -10.3% in assay [6].

On to `O=c1[nH]nc(Cc2ccccc2)n1CCCl`, for which the growth inhibition was 16.9% in assay [1]; 13.8% in assay [2]; 15.6% in assay [3]; -3.7% in assay [4]; 8.35% in assay [5]; 11.5% in assay [6].

In the case of `CC1OC(c2ccc(Cl)cc2Cl)OC1C` (configuration not stated), the growth inhibition was 6.45% in assay [1]; -0.9% in assay [2]; 2.65% in assay [3]; 0.7% in assay [4]; 0.95% in assay [5]; 1.5% in assay [6].

Regarding `Cc1ccc(C)c(N2C(=O)C(=O)C(c3nc4ccccc4o3)/C(=N/N)C2=O)c1` (configuration not stated), the growth inhibition in assay [1] is -18.8%; in assay [2] it was 34%; in assay [3], 14.2%; in assay [4], -17%; in assay [5], 5.25%; in assay [6], -17.8%.

For the compound `Nc1nc(N)c2cc(S(=O)(=O)c3ccc(Cl)cc3)ccc2n1`, the growth inhibition in assay [1] is 21.9%; in assay [2] it was 36.1%; in assay [3] it was 12.5%; in assay [4], -12.2%; in assay [5] it was 17.8%; in assay [6] it was 28.6%.

`CC12CCC=CC1=CC(=O)CC2` (configuration not stated): the growth inhibition was 1.35% in assay [1]; 16.5% in assay [2]; 1.05% in assay [3]; 4.65% in assay [4]; -6.8% in assay [5]; 32.9% in assay [6].

`CCOC(=O)NOC1CCCCO1` (configuration not stated): the growth inhibition was 1.05% in assay [1]; -6.8% in assay [2]; -3.2% in assay [3]; -14.6% in assay [4]; -10.9% in assay [5]; 4.95% in assay [6].

For `CSc1ncc(C#N)c2nc(-c3ccccc3)nn12`, the growth inhibition in assay [1] is 5.6%; in assay [2] it was 13.9%; in assay [3] it was 3.35%; in assay [4], 8.1%; in assay [5], 12.1%; in assay [6], 18.3%.

As to `CSC(=S)S(=O)(=O)C12CC3CC(CC(C3)C1)C2`, the growth inhibition is 90.5% (active) in assay [1]; 93.2% (active) in assay [2]; 89.5% (active) in assay [3]; 90% (active) in assay [4]; 86.5% (active) in assay [5]; 92.6% (active) in assay [6].

For `CSc1ccc(NC(=O)SCc2ccccc2)cc1`, the growth inhibition in assay [1] was -3.5%; in assay [2], 5.15%; in assay [3] it was 1%; in assay [4], -2.7%; in assay [5], 15.9%; in assay [6] it was 8.55%.

For the compound `COc1cccc2cc(C(C)=O)c(=O)oc12`, the growth inhibition in assay [1] was 8.65%; in assay [2] it was -5.35%; in assay [3], 1.6%; in assay [4], 3%; in assay [5], 9.05%; in assay [6], 2.85%.

With `CCC(C)Sc1nc2ccc(NC(=O)/C=C/C(=O)O)cc2s1` (configuration not stated), the growth inhibition in assay [1] was 31.5%; in assay [2], 10%; in assay [3], 11.7%; in assay [4], 15.7%; in assay [5], 13.5%; in assay [6], 16.1%.

For the compound `C=C(Nc1ccc(OC)cc1OC)C(=O)Cc1cccc[n+]1[O-]`, the growth inhibition was 6.25% in assay [1]; -2.45% in assay [2]; -10.5% in assay [3]; -2.4% in assay [4]; -3.4% in assay [5]; -8.8% in assay [6].

Consider `CCCCCCCCCC(CC(OC)OCC)OC` (configuration not stated), for which the growth inhibition is 10.7% in assay [1]; 4.25% in assay [2]; 5.9% in assay [3]; -13.8% in assay [4]; -2.7% in assay [5]; -24.6% in assay [6].

Consider `O=C(/C=C/c1ccccc1Cl)c1ccccc1[N+](=O)[O-]`, for which the growth inhibition is 96% (active) in assay [1]; 97.5% (active) in assay [2]; 97.7% (active) in assay [3]; 94.7% (active) in assay [4]; 96.5% (active) in assay [5]; 95.7% (active) in assay [6].

As to `CCCCN(CCCC)CC(O)c1cc(-c2ccc(Cl)cc2)nc2c(Cl)cc(Cl)cc12` (configuration not stated), the growth inhibition in assay [1] was 26.4%; in assay [2], 5.05%; in assay [3], 10.3%; in assay [4] it was 18.1%; in assay [5], 0.45%; in assay [6], 28.9%.

Turning to `Cc1ccc(Cl)c(NC(=O)COc2ccc(Cl)cc2)c1`, the growth inhibition was -1.2% in assay [1]; 28.3% in assay [2]; 22.3% in assay [3]; -6.6% in assay [4]; 32.7% in assay [5]; 26.4% in assay [6].

For the compound `Nc1ccccc1C(=O)/C=C/c1c(O)ccc2ccccc12`, the growth inhibition in assay [1] is 29.6%; in assay [2], 9.5%; in assay [3] it was 10.2%; in assay [4], 15.9%; in assay [5], 21.1%; in assay [6], 34.3%.

As for `CC(CC[C@@H](O)C(C)(C)O)C1[C@@H](O)CC2(C)C3CC(O)C4C(C)(C)[C@@H](OC5OC(CO)C(O)C(O)C5O)CC[C@@]45C[C@@]35CC[C@]12C` (some centres not stated), the growth inhibition in assay [1] was -14.9%; in assay [2] it was 2.65%; in assay [3], 0.15%; in assay [4] it was -30.2%; in assay [5], -5.9%; in assay [6], -28.1%.

Consider `CSc1c(S(C)=O)[nH]c2cc(Br)cc(Br)c12` (configuration not stated), for which the growth inhibition is 84.2% (active) in assay [1]; 89.3% (active) in assay [2]; 88.7% (active) in assay [3]; 71.6% (active) in assay [4]; 89.4% (active) in assay [5]; 85.2% (active) in assay [6].

For `CC(=O)CC(C)(C)NC(=S)Nc1ccc(O)cc1`, the growth inhibition in assay [1] was 99.7% (active); in assay [2], 99.5% (active); in assay [3], 99.8% (active); in assay [4] it was 98.8% (active); in assay [5], 99.8% (active); in assay [6] it was 99.8% (active).
